This is a sample that favours compounds with a hit; in the whole collection about 22% have one here.
CYP2C19 inhib: blockers of cytochrome P450 2C19 activity – biochemical, luminescence, ADME assay, primary screen; P33261; CYP2C19 Supersomes, luciferin-H EGE luminescence, 30 min; AID 778, 2007; inhibition, % at 5 µM; actives 21% (n = 96,000);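 active = CYP2C19 inhibition above a set limit at 5 µM in the primary screen, cut at about 50% in these data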;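 also: plate controls were negative control wells for no effect and 2.5 mM tranylcypromine positive control for full effect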
Target sequence (P33261 whole entry, looked up): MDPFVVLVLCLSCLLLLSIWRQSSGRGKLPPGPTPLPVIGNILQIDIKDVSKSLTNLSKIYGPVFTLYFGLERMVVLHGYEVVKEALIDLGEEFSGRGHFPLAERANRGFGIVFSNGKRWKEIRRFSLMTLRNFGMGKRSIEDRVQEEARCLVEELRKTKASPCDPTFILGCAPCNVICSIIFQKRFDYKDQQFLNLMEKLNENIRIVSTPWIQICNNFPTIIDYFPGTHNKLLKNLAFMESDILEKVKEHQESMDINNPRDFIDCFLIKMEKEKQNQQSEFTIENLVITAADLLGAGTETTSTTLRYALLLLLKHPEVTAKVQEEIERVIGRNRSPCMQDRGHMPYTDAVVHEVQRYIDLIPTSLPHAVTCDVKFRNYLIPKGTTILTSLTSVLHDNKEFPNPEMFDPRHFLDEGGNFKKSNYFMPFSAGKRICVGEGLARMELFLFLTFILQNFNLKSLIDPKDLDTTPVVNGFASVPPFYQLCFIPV
CYP2C9 inh: blockers of cytochrome P450 2C9 activity – biochemical, luminescence, ADME assay, primary screen | P11712 | CYP2C9 Supersomes, luciferin-H conversion | inhibition, % at 5 µM | actives 20% (n = 96,000);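 active = blocking of liver enzyme CYP2C9 beyond about 50% at 5 µM, limit read from the data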
cytoskel mod: modifiers of F-actin cytoskeleton organization, primary screen, imaging, HUVEC, phalloidin staining, high-content imaging; inhibition, % at 2 µM; actives 0.18% (n = 91,000); HUVEC TNFa F-actin phalloidin imaging;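 active = inhibition above the batch mean plus 3 SD and confirmed as a hit by visual image inspection, cut at about 30% in these data, passing the limit was not always enough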
CYP2C9 act: human CYP2C9 activators, primary screen, biochemical, luminescence | Cytochrome P450 2C9 (Homo sapiens), P11712 | recombinant CYP2C9, luciferin-H conversion; active compounds read high; factor 1 = untreated enzyme, 0 = blocked | activation factor at 5 µM | actives 1.4% (n = 96,000) | AID 1024, 2008;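 active = activation factor of 2 or more for CYP2C9 at a 5 µM dose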;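 also: 0 = sulfaphenazole-blocked wells and 1 = vehicle-only wells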
CYP2C19 activ: human CYP2C19 activators, primary screen, biochemical, luminescence. Cytochrome P450 2C19 (Homo sapiens), P33261. recombinant CYP2C19, luciferin-H EGE luminescence; active compounds read high; 0 = fully inhibited enzyme, 1 = untreated enzyme. activation factor at 5 µM. 96,000 tested, under 10 active;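 active = activation factor of at least 2 at 5 µM in the primary screen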;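 also: 0 = wells with 2.5 mM tranylcypromine and 1 = vehicle-only wells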
E-sel TNF inh: E-selectin induction blockers in HUVEC – imaging, immunofluorescence, high content, primary screen; inhibition, % at 2 µM; HUVEC TNFa-induced E-selectin immunofluorescence; actives 0.71% (n = 120,000); AID 1246, 2008;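 active = inhibition above the batch mean plus 3 SD, and confirmed as a hit on visual image review, cut at about 43% in these data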;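 also: 0% = TNF-stimulated DMSO wells and 100% = unstimulated control wells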
An asterisk follows results filed as active.

How did COC(=O)c1ccc(N2CCS(=O)(=O)CC2)cc1 do in these assays?
E-sel TNF inh: -2

Results for CCc1cc(-c2n[nH]c(C)c2-c2nc3ccccc3n2C)c(O)c(CN2CCN(C)CC2)c1O ?
CYP2C19 inhib: 43; CYP2C9 inh: 38; cytoskel mod: -20; CYP2C9 act: 0.6; CYP2C19 activ: 0.6; E-sel TNF inh: 2

How did COc1cc(C(=O)NCc2cn3ccsc3n2)cc(OC)c1OC do in these assays?
cytoskel mod: 15; E-sel TNF inh: -3

How did Cc1cc(C)cc(-n2nnnc2SCC(=O)Nc2nc(-c3ccc(Cl)cc3)cs2)c1 do in these assays?
CYP2C19 inhib: 4; CYP2C9 inh: -59; cytoskel mod: 45*; CYP2C9 act: 1.6; CYP2C19 activ: 1; E-sel TNF inh: -5

Results for COC(=O)c1ccccc1NC(=O)COC(=O)c1ccco1 ?
CYP2C19 inhib: 36; CYP2C9 inh: 12; cytoskel mod: -12; CYP2C9 act: 0.9; CYP2C19 activ: 0.6

Results for CCOc1ccc(-n2c(SCc3ccc(C(=O)OC)o3)nc3c(c2=O)SCC3)cc1 ?
CYP2C19 inhib: 82*; CYP2C9 inh: 87*; CYP2C9 act: 0.1; CYP2C19 activ: 0.2; E-sel TNF inh: -50

Results for CC(C)NC(=S)N/N=C/c1cccs1 ?
CYP2C19 inhib: 82*; CYP2C9 inh: 37; cytoskel mod: -2; CYP2C9 act: 0.6; CYP2C19 activ: 0.2; E-sel TNF inh: 15

How did CCNC(=S)N1CCC(c2nc3ccccc3s2)CC1 do in these assays?
CYP2C19 inhib: 84*; CYP2C9 inh: 39; cytoskel mod: -24; CYP2C9 act: 0.6; CYP2C19 activ: 0.2

How did Cc1noc(C)c1CSCC(=O)OCc1nc2ccccc2c(=O)n1CC#N do in these assays?
CYP2C19 inhib: 48; CYP2C9 inh: 65*; CYP2C9 act: 0.3; CYP2C19 activ: 0.5; E-sel TNF inh: -21

What do the screens show for `CN(C)c1ccc(C(=S)N2CCCCCC2)cc1`?
CYP2C19 inhib: 53*; CYP2C9 inh: 20; cytoskel mod: 3; CYP2C9 act: 0.8; CYP2C19 activ: 0.5; E-sel TNF inh: 0

How did CCn1c(CC(=O)Nc2ccc(C)c(Cl)c2)nnc1SCC(=O)Nc1nc(C)cs1 do in these assays?
CYP2C19 inhib: 24; CYP2C9 inh: 63*; cytoskel mod: 0; CYP2C9 act: 0.4; CYP2C19 activ: 0.8; E-sel TNF inh: -6

What do the screens show for `COC(=O)c1ccc(Sc2ccc(Cl)cc2)c(N)c1`?
CYP2C19 inhib: 39; CYP2C9 inh: 48; cytoskel mod: -6; CYP2C9 act: 0.5; CYP2C19 activ: 0.6; E-sel TNF inh: -4

What do the screens show for `COC(=O)c1ccc(NS(=O)(=O)N(C)C)cc1`?
CYP2C19 inhib: 87*; CYP2C9 inh: 79*; cytoskel mod: -14; CYP2C9 act: 0.2; CYP2C19 activ: 0.1; E-sel TNF inh: -18

What do the screens show for `c1ccc(Nc2nc3ccccc3n3cnnc23)cc1`?
E-sel TNF inh: 87*

Results for Oc1ccc(-c2[nH]ncc2-c2ccc(Cl)cc2)c(O)c1 ?
CYP2C19 inhib: 92*; CYP2C9 inh: 91*; cytoskel mod: -4; CYP2C9 act: 0.1; CYP2C19 activ: 0.1; E-sel TNF inh: -15

How did O=c1cc(CN2CCN(c3ccccn3)CC2)nc2sccn12 do in these assays?
E-sel TNF inh: -46

Results for COc1ccc2c(c1[N+](=O)[O-])CCC/C2=N/OC(=O)c1cccc2ccccc12 ?
CYP2C19 inhib: 8; CYP2C9 inh: -96; cytoskel mod: -1; CYP2C9 act: 2*; CYP2C19 activ: 0.9; E-sel TNF inh: -15

Results for Cc1ccc(N2C(=O)CSC2c2ccccn2)cc1Cl (configuration not stated) ?
CYP2C19 inhib: 28; CYP2C9 inh: -30; cytoskel mod: -1; CYP2C9 act: 1.3; CYP2C19 activ: 0.7; E-sel TNF inh: -3

Results for CC(C)CCNc1nc2c(c(=O)n(Cc3cccc(F)c3)c(=O)n2C)n1C ?
CYP2C19 inhib: 88*; CYP2C9 inh: 85*; cytoskel mod: 14; CYP2C9 act: 0.2; CYP2C19 activ: 0.1; E-sel TNF inh: -16

Results for CC(=O)N(/N=C/c1cccc(C)c1)c1nc(-c2ccc(Br)cc2)cs1 ?
CYP2C19 inhib: 28; CYP2C9 inh: 9; cytoskel mod: 1; CYP2C9 act: 0.9; CYP2C19 activ: 0.7; E-sel TNF inh: -5

Results for O=C(CCCNS(=O)(=O)c1cccc2nsnc12)NC1CCCCC1 ?
CYP2C19 inhib: -6; CYP2C9 inh: -10; CYP2C9 act: 1.1; CYP2C19 activ: 1.1

How did Cc1cc(NC(=O)COC(=O)[C@@H](NS(=O)(=O)c2ccccc2)C(C)C)no1 do in these assays?
E-sel TNF inh: 4

How did Cc1cc(C)nc(N(C#N)S(=O)(=O)c2ccc(Br)cc2)n1 do in these assays?
CYP2C19 inhib: 5; CYP2C9 inh: 3; cytoskel mod: 10; CYP2C9 act: 1; CYP2C19 activ: 0.9; E-sel TNF inh: 4

What do the screens show for `COc1ccc(NC(=O)C2CCC(N3C(=O)C4C5C=CC(C5)C4C3=O)CC2)cc1` (configuration not stated)?
CYP2C19 inhib: 1; CYP2C9 inh: 21; cytoskel mod: 2; CYP2C9 act: 0.8; CYP2C19 activ: 1; E-sel TNF inh: 7

What do the screens show for `C/C(=N\NC(=O)COc1ccc(C(C)(C)C)cc1)c1ccc(OC(F)F)cc1`?
E-sel TNF inh: 6

How did FC(F)(F)c1cc(Oc2ccccc2Cl)nc(-c2ccccn2)n1 do in these assays?
CYP2C19 inhib: 15; CYP2C9 inh: 35; cytoskel mod: 6; CYP2C9 act: 0.6; CYP2C19 activ: 0.9; E-sel TNF inh: 25

What do the screens show for `COc1ccc(NC(=S)NCCc2c[nH]c3ccc(OC)cc23)c(OC)c1`?
CYP2C19 inhib: 71*; CYP2C9 inh: 62*; cytoskel mod: 9; CYP2C9 act: 0.4; CYP2C19 activ: 0.3; E-sel TNF inh: -68

What do the screens show for `Cc1ccc(-n2cc3c(-c4cccc(Br)c4)nnc(C)c3n2)cc1`?
CYP2C19 inhib: 77*; CYP2C9 inh: 92*; cytoskel mod: -8; CYP2C9 act: 0.1; CYP2C19 activ: 0.2; E-sel TNF inh: 22

What do the screens show for `CCCNC(=O)c1ccc2c(c1)ncn2-c1ccccc1OC`?
CYP2C19 inhib: -18; CYP2C9 inh: -10; CYP2C9 act: 1.1; CYP2C19 activ: 1.2; E-sel TNF inh: -38
